Assay results from PubChem BioAssay (NCATS).
The source made the active and inactive calls. A call without a number means that no potency is given here. The call rests on the fitted dose curve; in most records, active means well fitted curve in the direction sought with a large enough effect; inconclusive means small, poorly fitted or top-dose-only effect, or another doubt; inactive means no such curve, though single readings can be large or run the other way.

molecular target: Guanine nucleotide-binding protein G(i) subunit alpha-1 (Homo sapiens) (UniProt P63096); test: qHTS Assay for Inhibitors of RGS12 GoLoco Motif Activity (Green Fluorophore) (AID 879); settings: Galphai1/FITC-RGS12 GoLoco peptide, fluorescence polarization; series mostly up to 57.1 µM;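 further: negative values mean loss of peptide binding seen as reduced polarization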
Method in brief: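 Fluorescence polarization assay: 50 nM Gαi1 with 10 nM FITC-labeled RGS12 GoLoco peptide in 10 mM Tris pH 7.5, 150 mM NaCl, 0.1 mM GDP, 0.05% NP40, 10 min at room temperature with compound.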

Guanine nucleotide-binding protein G(i) subunit alpha-1 (Homo sapiens), sequence (P63096 whole entry, looked up): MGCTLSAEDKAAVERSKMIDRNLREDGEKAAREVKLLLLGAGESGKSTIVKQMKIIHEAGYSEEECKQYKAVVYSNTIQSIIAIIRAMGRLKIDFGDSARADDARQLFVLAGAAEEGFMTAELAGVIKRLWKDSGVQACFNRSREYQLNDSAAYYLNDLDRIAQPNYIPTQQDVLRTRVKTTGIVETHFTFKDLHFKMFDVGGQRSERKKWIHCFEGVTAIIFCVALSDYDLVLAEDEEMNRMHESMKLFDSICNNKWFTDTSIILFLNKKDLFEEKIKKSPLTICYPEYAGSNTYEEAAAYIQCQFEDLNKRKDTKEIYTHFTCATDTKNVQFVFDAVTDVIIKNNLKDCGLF

| SMILES | Potency |
| --- | --- |
| CC(=O)C(C)=O | inactive |
| NC(N)=[N+]1CCc2ccccc2C1 | inactive |
| C/C(=C\c1ccc(C(=O)O)cc1)c1ccc2c(c1)C(C)(C)CCC2(C)C | inactive |
| C#CCn1c(=O)c2c(ncn2C)n(C)c1=O | inactive |
| Cn1ccnc1 | inactive |
| NC1(C(=O)O)CC1 | inactive |
| Cc1cccc(C(=O)NCN2CCN(c3ccccc3C#N)CC2)c1 | inactive |
| N=C(N)c1ccc(N)cc1 | inactive |
| Nc1nc2ccc(Cl)cc2c2nc(-c3ccco3)nn12 | inactive |
| CN1CCN(c2nc3cc(C(F)(F)F)ccc3n3cccc23)CC1 | inactive |
| NC(=O)c1ccccc1 | inactive |
| COc1ccccc1N1CCN(CCN(C(=O)c2ccc(F)cc2)c2ccccn2)CC1 | inactive |
